{"source": "PubChem BioAssay AID1345085", "about": "(National Center for Advancing Translational Sciences (NCATS), 2018)", "note": "Inconclusive results are not listed. Active and inactive are the calls of the source. Calls follow the shape of the dose curve; as a rule, active = well fitted cell-killing curve with a large enough effect; inconclusive = small, poorly fitted or top-dose-only effect, or effect the other way; inactive = no such curve, though single readings can be large or run the other way. % is scaled to controls: 0 for no effect and ±100 for the full control effect; potency is read from the fitted curve at half-maximal effect.", "data": [{"test_system": "SKOV3", "test": "Confirmatory qHTS for gynecologic anti-cancer compounds from libraries of approved drugs and bioactive compounds; also: nearly all actives have a fitted effect of over 55% in size", "settings": "gynecologic cancer cell panel viability, ATPlite luminescence, 48 h; series mostly up to 57.6 µM; activity change, negative = viability loss: at the top concentration", "procedure,_shortened": "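1,000 cells/well; 16 h pre-incubation 37 C, 5% CO2; pin-transferred cpd in DMSO, 11 conc (1:3), 57.5 uM–0.977 nM; 48 h; ATPlite, 15 min RT; luminescence → IC50.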", "values": [{"smiles": "Cc1cc(Nc2nc(N[C@@H](C)c3ccc(F)cc3)c(C#N)cc2F)n[nH]1", "Potency": "7.69 µM (active)"}, {"smiles": "CCc1c2c(nc3ccc(O)cc13)-c1cc3c(c(=O)n1C2)COC(=O)[C@]3(O)CC", "Potency": "0.0243 µM (active)"}, {"smiles": "c1nc2nc(Nc3ccc(N4CCOCC4)cc3)nc(NC3CCCCC3)c2[nH]1", "activity change, negative = viability loss": "-28.5% [at 19.5 µM] (inactive)"}, {"smiles": "O=C(c1ccc(/C=C/c2n[nH]c3ccccc23)cc1)N1CCNCC1", "Potency": "21.7 µM (active)"}, {"smiles": "CCS(=O)(=O)c1cccc(-c2cc(C(=O)NC3CCN(C)CC3)c(C)c3[nH]c4ncc(C)cc4c23)c1", "Potency": "4.76 µM (active)"}, {"smiles": "CC(C)C[C@H](NC(=O)[C@H](Cc1ccccc1)NC(=O)c1cnccn1)B(O)O", "Potency": "3.06 µM (active)"}, {"smiles": "COc1cc(N2CCC(N(C)C)CC2)ccc1Nc1ncc(Cl)c(Nc2ccccc2P(C)(C)=O)n1", "Potency": "6.11 µM (active)"}, {"smiles": "CC(C)n1c(/C=C/[C@@H](O)C[C@@H](O)CC(=O)O)c(-c2ccc(F)cc2)c2ccccc21", "Potency": "1.72 µM (active)"}, {"smiles": "Cc1cnc(CNC(=O)c2c(=O)c3ccc(N4CCCN(C)CC4)nc3n3c2sc2ccccc23)cn1", "activity change, negative = viability loss": "5.48% [at 10.7 µM] (inactive)"}, {"smiles": "Cc1nc(NC(=O)N2CCCC2C(N)=O)sc1-c1ccnc(C(C)(C)C(F)(F)F)c1", "note": "(stereo not drawn)", "Potency": "0.685 µM (active)"}, {"smiles": "CC(Oc1ccc2[nH]nc(/C=C/c3cnn(CCO)c3)c2c1)c1c(Cl)cncc1Cl", "note": "(stereo not drawn)", "Potency": "3.06 µM (active)"}, {"smiles": "CCN(CC)CCCC(C)Nc1ccnc2cc(Cl)ccc12", "note": "(stereo not drawn)", "activity change, negative = viability loss": "7.6% [at 19.5 µM] (inactive)"}, {"smiles": "Cc1ccc(C(=O)Nc2ccc(CN3CCN(C)CC3)c(C(F)(F)F)c2)cc1C#Cc1cnc2cccnn12", "Potency": "12.2 µM (active)"}, {"smiles": "CN(c1nccc(=O)[nH]1)C1CCN(c2nc3ccccc3n2Cc2ccc(F)cc2)CC1", "activity change, negative = viability loss": "43.6% (inactive)"}, {"smiles": "COc1cccc2c1C(=O)c1c(O)c3c(c(O)c1C2=O)C[C@@](O)(C(=O)CO)C[C@@H]3O[C@H]1C[C@H](N)[C@H](O[C@@H]2CCCCO2)[C@H](C)O1", "Potency": "0.685 µM (active)"}, {"smiles": "CC(C)Oc1ccc2c(=O)c(-c3ccccc3)coc2c1", "Potency": "21.7 µM (active)"}, {"smiles": "NC(=O)c1cnc(-c2ccc(C3(N)CCC3)cc2)c(-c2ccccc2)c1", "Potency": "9.68 µM (active)"}, {"smiles": "CCn1c(-c2nonc2N)nc2c(C#CC(C)(C)O)ncc(OCC3CCCNC3)c21", "note": "(stereo not drawn)", "activity change, negative = viability loss": "-22.6% (inactive)"}, {"smiles": "O=C(CCCCCCNC(=O)c1cnc(N(c2ccccc2)c2ccccc2)nc1)NO", "Potency": "12.2 µM (active)"}, {"smiles": "COc1ccc(OC)c(-c2nnc3ccc(-c4ccc(OC)c(O[C@@H]5CCOC5)c4)nn23)c1", "activity change, negative = viability loss": "-8.13% (inactive)"}, {"smiles": "OCCNC1CCCc2c1[nH]c1ccc(-c3ccccc3)cc21", "note": "(stereo not drawn)", "Potency": "30.6 µM (active)"}, {"smiles": "CNCc1ccc(-c2[nH]c3cc(F)cc4c3c2CCNC4=O)cc1", "activity change, negative = viability loss": "14.9% (inactive)"}, {"smiles": "CC(=O)NCC(=O)N1C2CCC1c1cc(Nc3ncc(C(F)(F)F)c(NC4CCC4)n3)ccc12", "note": "(stereo not drawn)", "Potency": "17.2 µM (active)"}, {"smiles": "Cc1cc(Nc2nc(N[C@@H](C)c3ncc(F)cn3)ncc2Cl)n[nH]1", "activity change, negative = viability loss": "-9.9% (inactive)"}, {"smiles": "COc1cc(N2CCC(N3CCN(C)CC3)CC2)ccc1Nc1ncc(Cl)c(Nc2ccccc2S(=O)(=O)C(C)C)n1", "Potency": "19.3 µM (active)"}, {"smiles": "CCCC(=O)O[C@]1(C(=O)CCl)[C@@H](C)C[C@H]2[C@@H]3CCC4=CC(=O)C=C[C@]4(C)[C@@]3(F)C(=O)C[C@@]21C", "activity change, negative = viability loss": "-11.2% (inactive)"}, {"smiles": "CN1C2CCC1CC(OC(=O)[C@H](CO)c1ccccc1)C2", "note": "(stereo partly drawn)", "activity change, negative = viability loss": "-7.8% (inactive)"}, {"smiles": "CN[C@@H](C)C(=O)N[C@H]1CN(C(=O)CC(C)C)CC[C@H]2CC[C@@H](C(=O)NC(c3ccccc3)c3ccccc3)N2C1=O", "Potency": "0.611 µM (active)"}, {"smiles": "CC(=O)c1cnc2ccc(-c3cc(Cl)c(O)c(Cl)c3)nc2c1NC1CCC(CN(C)C)CC1", "note": "(stereo not drawn)", "Potency": "0.498 µM (active)"}, {"smiles": "CCN(CC)CCNC(=O)c1c(C)[nH]c(/C=C2\\C(=O)Nc3ccc(F)cc32)c1C", "Potency": "15.8 µM (active)"}, {"smiles": "Cc1nc(Nc2n[nH]c3c2CN(C(=O)NC(CN(C)C)c2ccccc2)C3(C)C)c2sccc2n1", "note": "(stereo not drawn)", "Potency": "3.06 µM (active)"}, {"smiles": "CCN1CCN(Cc2ccc(-c3cc4c(NC(C)c5ccccc5)ncnc4[nH]3)cc2)CC1", "note": "(stereo not drawn)", "Potency": "17.2 µM (active)"}, {"smiles": "CN(C)CC/C=C1\\c2ccccc2COc2ccccc21", "activity change, negative = viability loss": "7.32% (inactive)"}]}]}
